Laboratory results published in PubChem BioAssay (NCI).
The panel holds about 79,000 compounds, 15% with a hit somewhere; the sample as a whole holds those more often. Calls of active or inactive are those of the source. Cut-off read from the data, not from the text of the source: active = growth inhibition above about 70%; inactive = the rest.

Experiments:
[1] = NCI Yeast Anticancer Drug Screen. Data for the rad52 strain (AID 147);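 note: 0% = growth of vehicle-treated control cultures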; details: S. cerevisiae rad52 mutant growth inhibition, active compounds read high
In short: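 Yeast strain carrying a DNA damage repair alteration was exposed to test compounds. Growth inhibition was measured relative to vehicle-treated controls.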

[2] = NCI Yeast Anticancer Drug Screen. Data for the wt1 strain (AID 149);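 note: 0% = growth of vehicle-treated wt1 cultures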; details: S. cerevisiae wt1 strain (SPY 50644) growth inhibition, active compounds read high
In short: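 Each compound is tested on wt1 yeast and the loss of growth versus vehicle gives the inhibition value.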

[3] = NCI Yeast Anticancer Drug Screen. Data for the rad50EPP+ strain (AID 151);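 note: 0% = growth of vehicle-treated control cultures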; details: S. cerevisiae rad50 mutant strain, active compounds read high
In short: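 Yeast strain carrying rad50 alteration (rad50EPP+) exposed to compounds; growth inhibition measured relative to vehicle-treated controls.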

[4] = NCI Yeast Anticancer Drug Screen. Data for the rad50 strain (AID 155);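 note: 0% = growth of vehicle-only cultures of the same strain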; details: S. cerevisiae rad50 strain growth inhibition, active compounds read high
In short: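 Vehicle-treated cultures provide the reference for the growth inhibition reported for compound-exposed, repair-deficient yeast.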

[5] = NCI Yeast Anticancer Drug Screen. Data for the mec2-1 strain (AID 157); details: S. cerevisiae mec2-1 strain, active compounds read high
In short: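 mec2-1 yeast strain, carrying an alteration in DNA damage repair or cell cycle control, was exposed to compounds; growth inhibition was measured relative to vehicle-treated controls.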

[6] = NCI Yeast Anticancer Drug Screen. Data for the rad14 strain (AID 159);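 note: 0% = growth of vehicle-treated control cultures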; details: S. cerevisiae rad14 strain growth inhibition, active compounds read high
In short: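 Inhibition of growth is reported for a repair-deficient yeast mutant following compound treatment, calculated relative to cultures that received vehicle.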

[7] = NCI Yeast Anticancer Drug Screen. Data for the sgs1 mgt1 strain (AID 161);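 note: 0% = growth of cultures given vehicle only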; details: S. cerevisiae sgs1 mgt1 strain, active compounds read high
In short: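 Compounds are added to genetically altered yeast, and growth is compared with cultures given vehicle alone to give percent inhibition.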

[8] = NCI Yeast Anticancer Drug Screen. Data for the CLN2oe strain (AID 163);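 note: 0% = growth of vehicle-only control cultures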; details: S. cerevisiae CLN2oe strain, active compounds read high
In short: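 Yeast cells carrying a defined cell-cycle control alteration were exposed to test compounds. Growth inhibition was scored against vehicle-treated control cultures.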

[9] = NCI Yeast Anticancer Drug Screen. Data for the cln2 rad14 strain (AID 165);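 note: 0% = growth equal to vehicle treated cultures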; details: S. cerevisiae cln2 rad14 strain, active compounds read high
In short: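 Yeast carrying cln2 and rad14 alterations (cell cycle control and DNA damage repair) were exposed to compounds. Growth inhibition was measured against vehicle-treated controls.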

[10] = NCI Yeast Anticancer Drug Screen. Data for the bub3 strain (AID 167); details: S. cerevisiae bub3 mutant strain, active compounds read high
In short: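 Mutant yeast screening strain plus compound; vehicle-treated cultures serve as the 0% inhibition reference.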

[11] = NCI Yeast Anticancer Drug Screen. Data for the wt2 strain (AID 169); details: S. cerevisiae wt2 strain growth inhibition, active compounds read high
In short: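 Yeast cells were exposed to test compounds, and growth inhibition was measured relative to vehicle-treated controls.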

[12] = NCI Yeast Anticancer Drug Screen. Data for the mlh1 strain (AID 171);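 note: 0% = growth of vehicle-treated control cultures of the same strain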; details: S. cerevisiae mlh1 strain growth inhibition, active compounds read high
In short: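 Yeast carrying a defined genetic alteration in DNA damage repair or cell cycle control were exposed to test compounds. Growth inhibition was measured relative to vehicle-treated controls.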

[13] = NCI Yeast Anticancer Drug Screen. Data for the sgs1 strain (AID 173);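 note: 0% = growth of vehicle-only control cultures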; details: S. cerevisiae sgs1 mutant, active compounds read high
In short: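 Yeast mutant strains carrying defined defects in DNA damage repair or cell cycle control were exposed to test compounds. Growth inhibition was scored against vehicle-treated controls.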

[14] = NCI Yeast Anticancer Drug Screen. Data for the mlh1 rad18 strain (AID 175); details: S. cerevisiae mlh1 rad18 strain growth inhibition, active compounds read high
In short: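 Growth inhibition of the yeast strain was measured after compound exposure and expressed relative to vehicle-treated controls. The strain carries defined defects in DNA damage repair.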

[15] = NCI Yeast Anticancer Drug Screen. Data for the rad18 strain (AID 177); details: S. cerevisiae rad18 mutant growth inhibition, active compounds read high
In short: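 Yeast carrying a defined DNA damage repair alteration were exposed to compounds. Growth inhibition was expressed relative to vehicle-treated controls.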

[16] = at 5.0 µM (retest, dose inferred, filed as 0.5)
[17] = at 50.0 µM (retest, dose inferred, filed as 5.0)

Measured: growth inhibition

[N-]=[N+]=NC(c1ccccc1)(c1ccccc1)c1ccccc1
active: [1]; at 100.0 µM 94% | [2]; at 100.0 µM 88% | [4]; [16] 100% | [4]; [17] 98% | [4]; at 50.0 µM 85% | [4]; at 100.0 µM 92% | [5]; [16] 99% | [5]; [17] 98% | [5]; at 50.0 µM 80.8% | [5]; at 100.0 µM 95% | [6]; at 100.0 µM 94% | [7]; [17] 84% | [7]; at 50.0 µM 87.7% | [8]; at 100.0 µM 78% | [9]; [17] 89% | [9]; at 50.0 µM 80.5% | [10]; [17] 79% | [10]; at 50.0 µM 87.8% | [10]; at 100.0 µM 86% | [11]; at 100.0 µM 89% | [12]; at 100.0 µM 91% | [13]; at 100.0 µM 87% | [14]; [16] 100% | [14]; [17] 99% | [14]; at 50.0 µM 84.1% | [15]; at 100.0 µM 87%
inactive: [1]; at 1.2 µM 8% | [1]; at 3.7 µM 6% | [1]; at 11.0 µM 9% | [1]; at 33.0 µM 29% | [2]; at 1.2 µM 15% | [2]; at 3.7 µM 12% | [2]; at 11.0 µM -6% | [2]; at 33.0 µM 32% | [3]; at 1.2 µM 9% | [3]; at 3.7 µM 15% | [3]; at 11.0 µM 11% | [3]; at 33.0 µM 21% | [3]; at 100.0 µM 28% | [4]; at 1.2 µM 14% | [4]; at 3.7 µM 22% | [4]; at 11.0 µM 6% | [4]; at 33.0 µM 40% | [5]; at 1.2 µM 12% | [5]; at 3.7 µM 11% | [5]; at 11.0 µM 13% | [5]; at 33.0 µM 32% | [6]; at 1.2 µM -9% | [6]; at 3.7 µM 1% | [6]; at 11.0 µM -4% | [6]; at 33.0 µM 24% | [7]; [16] -4% | [8]; at 1.2 µM 29% | [8]; at 3.7 µM 23% | [8]; at 11.0 µM 20% | [8]; at 33.0 µM 26% | [9]; [16] 17% | [10]; at 1.2 µM 3% | [10]; at 3.7 µM -17% | [10]; [16] 12% | [10]; at 11.0 µM -16% | [10]; at 33.0 µM 27% | [11]; at 1.2 µM -14% | [11]; at 3.7 µM -9% | [11]; at 11.0 µM -11% | [11]; at 33.0 µM 16% | [12]; at 1.2 µM 6% | [12]; at 3.7 µM 10% | [12]; at 11.0 µM 13% | [12]; at 33.0 µM 42% | [13]; at 1.2 µM 0% | [13]; at 3.7 µM -15% | [13]; at 11.0 µM -8% | [13]; at 33.0 µM 66% | [15]; at 1.2 µM 10% | [15]; at 3.7 µM 6% | [15]; at 11.0 µM 14% | [15]; at 33.0 µM 37%
